Data: PubChem BioAssay (NCI)
The panel holds about 79,000 compounds, 15% with a hit somewhere; the sample as a whole holds those more often. A number with no mark means an inactive call. Active and inactive are the calls of the source. No stated cut-off is given here; in the data, active means growth inhibition above about 70%; inactive means the rest.

Experiment: NCI Yeast Anticancer Drug Screen. Data for the rad52 strain (AID 147);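 further: 0% = growth of vehicle-treated control cultures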
Settings: S. cerevisiae rad52 mutant growth inhibition, hits give high values
Experimental: Growth inhibition of yeast strains with defined genetic alterations is measured as a screen for potential anti-cancer activity. Selected strains with alterations in DNA damage repair or cell cycle control were exposed to compounds and growth inhibition was measured relative to vehicle treated controls. The strain used in this assay is rad52

SMILES	growth inhibition (at 1.2 µM)	growth inhibition (at 3.7 µM)	growth inhibition (at 11.0 µM)	growth inhibition (at 33.0 µM)	growth inhibition (at 100.0 µM)
Nc1nc(Cl)c(Cl)c(Cl)n1	1%	8%	32%	88% (active)	99% (active)
CCCCCCCC1(N=[N+]=[N-])C(=O)c2ccccc2N(C)C1=O (stereo not given)	2%	18%	18%	68%	75% (active)
O=C1c2ccccc2C(=O)c2cc(CBr)ccc21	5%	16%	21%	79% (active)	91% (active)
Cn1c(=O)c(-c2ccccc2)c(N=[N+]=[N-])c2ccccc21	-11%	-6%	3%	92% (active)	89% (active)
COc1ccccc1C(=O)OCC1CCCN2CCCCC12 (stereo not given)	22%	8%	57%	76% (active)	97% (active)
COc1ccc(/C(C)=N/OC(=O)c2c(-c3ccccc3Cl)noc2C)cc1CN1CCOCC1	21%	23%	19%	34%	75% (active)
CCN(CC)[P+](c1ccccc1O)(N(CC)CC)N(CC)CC	-25%	-15%	17%	27%	85% (active)
O=C1OC(=O)C2CCCC3CCCC1C32 (stereo not given)	23%	67%	85% (active)	90% (active)	97% (active)
